From PubChem BioAssay AID1578 (Sanford-Burnham Center for Chemical Genomics, 2009)
Screen size: about 290,000 compounds; about 3,000 (1%) were called active. Cut-off read from the data, not from the text of the source: active = inhibition mostly above about 36% (no sharp cut-off); inactive = mostly below about 34%. The sample as a whole holds a higher share of actives than the screen did.

experiment: NOD1 signaling inhibitors, primary screen, cell-based, luminescence, uHTS (AID 1578); conditions: NOD1-driven NF-kB luciferase reporter cells, at 4 µM, hits give high values;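 note: HEK-293T reporter cells stimulated with the NOD1 agonist gamma-tri-DAP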

Row | SMILES | inhibition
1 | Cc1cc(C)c2[nH]c(O)c(N=NC(=S)NCC3CCCO3)c2c1 (centres undefined) | -5.7% (inactive)
2 | CNC(=O)C(=O)NCC1OCCN1S(=O)(=O)c1ccc(C)cc1 (centres undefined) | -22.7% (inactive)
3 | COc1ccc(N2CCN(C(=O)CSc3nc4[nH]ncc4c(=O)n3-c3ccc(Br)cc3)CC2)cc1 | 8.7% (inactive)
4 | CCc1nc2ccccc2c(C(=O)OCC(=O)Nc2ccc(S(=O)(=O)N3CCOCC3)cc2)c1C | -22% (inactive)
5 | Cc1cccc(N2CCN(Cc3nc(-c4ccccc4Cl)oc3C)CC2)n1 | -11.6% (inactive)
6 | Nc1nc(-c2ccccc2)c(N=Nc2cccnc2)s1 | 69.6% (active)
7 | Cc1cccc(C)c1NC(=O)c1ccc(-c2ccc(Cl)cc2Cl)o1 | 73.6% (active)
8 | COc1ccc(C#Cc2ccc3c(=O)c4ccccc4n(C)c3c2)cc1 | 25.7% (inactive)
9 | O=C1/C(=C\c2ccccc2)CCc2c1[nH]c1ccccc21 | -31.1% (inactive)
10 | Nc1ccc(-c2ccc(C(=O)O)s2)cn1 | -26.1% (inactive)
11 | Cn1c(=O)c2nc3ccccc3nc2n(C)c1=O | -21.3% (inactive)
12 | CCOc1ccc(C(=O)NCc2ccncc2)cc1 | -14.8% (inactive)
13 | O=[N+]([O-])c1ccc(N=NN(CCO)CCO)cc1 | 6.1% (inactive)
14 | N/C(=N/S(=O)(=O)c1ccccc1)c1cccc([N+](=O)[O-])c1 | 2% (inactive)
15 | Cc1nn(CCc2nn[nH]n2)c2nc(C(F)(F)F)cc(C(F)(F)F)c12 | -7.9% (inactive)
16 | COc1ccc(C)cc1Nc1n[n+](-c2ccccc2)c(-c2ccc(NC(C)=O)cc2)s1 | -19% (inactive)
17 | Cc1ccc(C(NC(=O)N2CCCCC2)=C(Cl)Cl)cc1F | 74% (active)
18 | CCCCC1S/C(=N/N=C/c2ccc(OC)cc2)N(Cc2ccc(OC)cc2)C1=O (centres undefined) | 75.2% (active)
19 | Cc1cc(C(=O)CSc2nncn2C)c(C)n1-c1ccccc1 | -35.2% (inactive)
20 | O=C(Nc1cccc([N+](=O)[O-])c1)C12CC3CC(C1)CC(n1cnc([N+](=O)[O-])n1)(C3)C2 | 92.1% (active)
21 | C=CCOc1c(CNC2CCCC2)cc(Cl)cc1OC | -19.3% (inactive)
22 | Cc1ccc(Cl)cc1N1CCN(Cc2nnnn2Cc2ccco2)CC1 | -5.9% (inactive)

Row | SMILES | inhibition
23 | c1ccc(CN(Cc2ccccc2)c2ncnc3c2nnn3Cc2ccccc2)cc1 | -2.6% (inactive)
24 | CC(C)(C)n1ncc(Oc2ccccc2[N+](=O)[O-])c(Cl)c1=O | 12.6% (inactive)
25 | O=C(O)/C=C/C(=O)NC1CC1 | -13.1% (inactive)
26 | O=C(Nc1ccc(Cn2cccn2)cc1)c1ccc(COc2ccccc2Br)cc1 | 60.2% (inactive)
27 | CC1CC(C)CN(S(=O)(=O)N2CCCC(C(=O)NCCCN3CCOCC3)C2)C1 (centres undefined) | 16.8% (inactive)
28 | COc1ccc(NC(=O)c2cc([N+](=O)[O-])ccc2O)cc1 | 99.1% (active)
29 | CCOC(=O)c1ccc(N=c2ssnc2Cl)cc1 | -21.1% (inactive)
30 | CC1(C)C2C/C(=N\O)C(C)(/[N+]([O-])=C/c3cccc([N+](=O)[O-])c3)CC21 (centres undefined) | 62.4% (active)
31 | CC[n+]1c(/C=C2\C=C(C)CC(C)(C)C2)sc2ccccc21 | 20.8% (inactive)
32 | O=C(Nc1ccc(Cl)cc1)Nc1ccccc1Sc1ncc([N+](=O)[O-])s1 | -6.5% (inactive)
33 | CCOc1cc(Br)c(Br)c(C=Nc2ccc(NC(C)=O)cc2)c1O | 78% (active)
34 | Nc1[nH]c(N=NC(=O)c2ccccc2)c2ccccc12 | -58.4% (inactive)
35 | Cc1ccc2oc(/N=C(\N)NC(=O)C3CC3)nc2c1 | -13.8% (inactive)
36 | CN(C(=S)NC(=O)/C=C/c1ccc(F)cc1)C1CCCCC1 | -22.9% (inactive)
37 | CCOc1ccccc1NC(=O)Nc1ccc2c(c1)OCO2 | -52.1% (inactive)
38 | COc1ccc(-c2oc(NC(C)=O)c(C#N)c2-c2ccc(OC)cc2)cc1 | 11.7% (inactive)
39 | CCOC(=O)C1CCN(S(=O)(=O)c2cccc3nonc23)CC1 | -27.8% (inactive)
40 | CCOC(=O)C(CCc1nnc(N)s1)C(=O)OCC | -16.9% (inactive)
41 | CN(C(=O)COc1ccccc1C(=O)NCCc1ccccc1)c1ccccc1 | -33.9% (inactive)
42 | CCOC(=O)c1cccc(NC(=O)Nc2ccc(OCC)cc2)c1 | -13.8% (inactive)
43 | O=C(NCCCNC(=O)C(F)(F)C(F)F)C(F)(F)C(F)F | -3.6% (inactive)
44 | CNC(=O)c1c(NC(=O)c2cccc(N3C(=O)CCC3=O)c2)sc2c1CCC2 | 5.2% (inactive)

Row | SMILES | inhibition
45 | O=C(O)CN1CCCCCC1=O | -31.2% (inactive)
46 | Cc1ccc(NC(=O)Cn2nnc3ccccc32)c(C)c1 | -16.7% (inactive)
47 | O=C(CCN1C(=O)/C(=C/c2ccc3c(c2)OCO3)SC1=S)Nc1ccccc1 | -5.3% (inactive)
48 | Cc1ccc2cc(C=O)c(Cl)nc2c1 | -3.3% (inactive)
49 | O=[N+]([O-])c1cccc(NC(=S)Nc2nc(-c3ccccc3Cl)cs2)c1 | 88.1% (active)
50 | c1ccc(-c2cc(-c3ccccc3)on2)cc1 | -10% (inactive)
51 | Cc1ccc(-c2nc(CS(=O)CC(=O)NC(C)CCc3ccccc3)c(C)o2)cc1 (centres undefined) | 41.4% (active)
52 | CCc1c(C)c(C#N)c2nc3ccccc3n2c1Cl | 62.6% (inactive)
53 | O=c1cc(-c2ccc3c(c2)OCO3)oc2ccccc12 | -38.2% (inactive)
54 | Nc1ccc(-c2ncc(-c3ccccc3)o2)cc1 | 46.7% (active)
55 | Cc1ccc(CNC(=O)C2CCN(S(=O)(=O)c3ccc(Br)s3)CC2)cc1 | 16% (inactive)
56 | Cc1ccc(Oc2cnc3ccccc3n2)cc1 | 18.8% (inactive)
57 | O=C(CN(Cc1ccco1)C(=O)CNS(=O)(=O)c1ccc(F)cc1)NCCc1ccccc1 | -27.1% (inactive)
58 | Cc1cccc(Nc2nc3c(s2)CCCC3)c1 | -49.8% (inactive)
59 | O=c1cnc2ccccc2n1Cc1ccc(Br)cc1 | -18.3% (inactive)
60 | COc1ccccc1S(=O)(=O)c1ccccc1[N+](=O)[O-] | -10.5% (inactive)
61 | CCN(CC)S(=O)(=O)c1cc(C(=O)OCC(=O)c2ccc3c(c2)NC(=O)CO3)ccc1F | -21.3% (inactive)
62 | Brc1ccc(N/N=C(/N=Nc2nn[nH]n2)c2ccccc2)cc1 | 63.8% (active)
63 | COc1ccc(S(=O)(=O)N2CCCOC2CNC(=O)C(=O)NCCc2ccco2)cc1OC (centres undefined) | -2.3% (inactive)
64 | Cc1cc(-n2c(C)cc(C(=O)CSc3nc(N)cc(=O)[nH]3)c2C)no1 | 9.7% (inactive)
